# Sampled rows, rich in hits. Any-hit rate of the full collection: about 11%.
# Pf growth 48h – P. falciparum growth inhibition at 48 hours (one generation). Potency, µM (series often up to 28.7 µM), without a hit: top-dose activity change, negative = inhibition, most hits filed as inhibitors. P. falciparum luciferase growth in erythrocytes, 48 h. 310,000 tested, 5.9% active
#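 Luciferase-expressing P. falciparum in infected erythrocytes (2% hematocrit, 0.1% parasitemia final) in RPMI 1640/0.5% Albumax were exposed to compound for 48 hours at 37 C, 5% CO2; growth read as luminescence.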
# HCV inh – blocks hepatitis C virus. Huh7.5.1 HCVcc-Cre infection, luciferase reporter, 44 h. Potency, µM (top dose mostly 41.8 µM), inactives show top-dose activity change, negative = inhibition, hits mostly inhibitors. 340,000 tested, 3.4% active. AID 651820
#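 A cell-based infection assay in which seeded cells (1,000 per well) receive test compound after 4 h, are inoculated with HCVcc-Cre at approximately 0.5 moi, and are incubated 44 h before luminescence detection.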
# AMA1-RON2 inh – AMA1-RON2 (P. falciparum) interaction inhibition; AID 720542; 360,000 tested, 0.2% active; AlphaScreen AMA1-biotinylated RON2 peptide binding; Potency, µM (doses to about 58.2 µM), for inactives: at the highest dose activity change, negative = inhibition, actives largely listed as inhibitors;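 also: 0% = vehicle wells and -100% = peptide control; nearly all actives have a fitted effect of over 45% in size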
#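 AMA1 (3D7) with his tag at 25 nM final met compounds first, then biotinylated RON2 peptide at 25 nM; detection used donor plus acceptor beads, 10 µg/mL apiece, read by AlphaScreen after 30 min at room temperature.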
# Pf growth 96h – P. falciparum growth inhibition at 96 hour, primary screen for plastid delayed-death inhibitors | P. falciparum luciferase reporter growth, 96 h | Potency, µM (titrated, usually from 28.7 µM), without a hit: top-dose activity change, negative = inhibition, hits mostly inhibitors | 320,000 tested, 6.9% active | AID 504834
#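 Parasite growth measured via integrated firefly luciferase reporter in P. falciparum. Infected erythrocytes at 2% hematocrit, 0.05% parasitemia final were treated 96 hours at 37 C under 5% CO2, and luminescence was read.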
# An asterisk follows results filed as active; ? = inconclusive; . = no result given; [ ] = dose if it differs, or a comment. Calls follow the shape of the dose curve; as a rule, active = well fitted curve in the direction sought with a large enough effect; inconclusive = small, poorly fitted or top-dose-only effect, or another doubt; inactive = no such curve, though single readings can be large; an effect the other way counts as inactive or inconclusive. Unless noted, % is scaled to controls: 0 for no effect and ±100 for the full control effect; potency is read from the fitted curve at half-maximal effect.
SMILES,Pf growth 48h,HCV inh,AMA1-RON2 inh,Pf growth 96h
OC[C@@H]1CN(CCN2CCOCC2)C[C@H](n2cnc3c(NCc4ccc(F)cc4)ncnc32)O1,.,.,-2%,.
Cc1cc(OC(C)C(=O)NCc2cccnc2)c2c(C)c(Cc3ccccc3)c(=O)oc2c1 (stereo unspecified),?,13µM*,7%,?
COc1ccc(N2CCN(C(=O)CSc3nnc4c(C)cc5cc(C)ccc5n34)CC2)cc1,-9%,?,3%,53%
O=C(Nc1ccnn1C1CCN(Cc2ccccc2)CC1)C1CCCC1,?,10%,-1%,-8%
O=C1C=CC2=C3c4cc(O)c(O)cc4CC3(O)COC2=C1O (stereo unspecified),.,-12%,2.8µM*,.
CCOC(=O)N1CCN(C(=O)C2CCN(Cc3ccc(O)c(OCC)c3)CC2)CC1,-13%,1%,-8%,16%
O=C(Cc1ccc([N+](=O)[O-])cc1)Nc1ccc(Cl)cc1,10µM*,22%,4%,4%
c1ccc(-n2cc(CN3CCCC3)c(-c3ccc4c(c3)OCO4)n2)cc1,5.2µM*,-9%,-3%,?
COc1cccc(CN(Cc2ccco2)S(=O)(=O)c2ccc(S(=O)(=O)NCc3ccccc3)cc2)c1OC,13µM*,11µM*,-7%,12%
Cc1ccc(COc2ccsc2C(=O)O)cc1,3%,6%,0%,33%
CC(=O)Nc1ccc(Sc2ncccc2C(=O)Nc2cc(Cl)cc(Cl)c2)cn1,-7%,-9%,-11%,5%
CCCn1c(SCC(=O)Nc2cc(C(=O)O)ccc2C)nc2sc3c(c2c1=O)CCC3,2%,7%,-7%,5%
Cc1cccc(NC(=O)C(C)Sc2nc3ccccc3c(=O)n2CCCN2CCOCC2)c1 (stereo unspecified),13µM*,?,0%,8.3µM*
CCOC(=O)C1=C[C@@H](C(C)(C)C)N(S(=O)(=O)c2ccc(C)cc2)[C@H]1c1ccc(Cl)c(Cl)c1,.,.,-3%,.
O=C(Nc1ccc(N2CCN(C(=O)c3ccccc3)CC2)cc1)c1ccc2c(c1)OCCO2,?,?,-2%,?
COc1ccccc1C(=O)CSc1ccccn1,89%,5%,7%,95%
CN(C)S(=O)(=O)Oc1cccc(C(=O)Nc2ccc(Cl)cc2)c1,279%,10µM*,2%,471%
C[C@@H]1c2cccc(O)c2C(O)=C2C(=O)[C@@]3(O)C(O)=C(C(N)=O)C(=O)[C@@H](N(C)C)[C@@H]3[C@@H](O)[C@@H]21,7.6µM*,.,.,1.5µM*
COCCn1c(SC(C)C(=O)Nc2ccc3c(c2)OCCO3)nc2ccccc2c1=O (stereo unspecified),?,-27%,-1%,13µM*
OC(c1cc(Cl)cc(Cl)c1)c1ncc(-c2cccc(F)c2)[nH]1 (stereo unspecified),.,.,11%,.
O=[N+]([O-])c1ccc(S(=O)(=O)N2CCN(c3ccc(N4CCOCC4)nn3)CC2)cc1,?,-11%,1%,?
O=C1CSc2ccc(C(=O)O)cc2N1,3%,8%,1%,12µM*
Cc1cc(C)c(C)c(S(=O)(=O)NCc2ccc(C(=O)N3CCCCC3)cc2)c1C,1µM*,?,-4%,0.41µM*
Cc1cc(F)ccc1-c1cc(C(=O)NCc2cccs2)[nH]n1,.,.,0%,.
O=C(Nc1ccccc1F)C1CCCN1S(=O)(=O)c1cccc2nsnc12 (stereo unspecified),9%,12%,0%,?
SMILES,Pf growth 48h,HCV inh,AMA1-RON2 inh,Pf growth 96h
CC(C)(C)C(=O)N1CCN(c2ccc(NC(=O)c3ccc4c(c3)OCCO4)cc2)CC1,?,10µM*,7%,-22%
COc1ccc2c(c1)C(=O)N1[C@H]3c4cc(C)ccc4OC[C@@H]3[C@H](c3ccccc3)[C@]1(C)C(=O)N2,9.3µM*,?,5%,?
COc1ccc(NC(=O)C2CCN(S(=O)(=O)c3ccc(N4CCCC4=O)cc3)CC2)cc1OC,?,8%,0%,13µM*
COC(=O)c1ccccc1NC(=O)NCc1ccncc1,-2%,1%,-9%,13µM*
CC(C)(C)C(=O)NCCCC(=O)O,?,.,.,-11%
CCOc1cc(C2C(C(=O)O)c3cc(OCC)c(OCC)cc3C(=O)N2C)ccc1O (stereo unspecified),-7%,3%,-5%,12µM*
O=C(COc1ccccc1)N1N=C(c2cccnc2)CC1(O)C(F)(F)F (stereo unspecified),?,19%,5%,0.93µM*
CCCCNc1nc2ccccc2n1CC(=O)Nc1c(C)cccc1CC,-24%,-12%,-7%,?
CC(c1ccc(Br)cc1)N1CC23C=CC(O2)C(C(=O)O)C3C1=O (stereo unspecified),.,9%,-6%,23%
CC(=O)Nc1ccc(NC2=C/C(=N/S(=O)(=O)c3cccs3)c3ccccc3C2=O)cc1,0.15µM*,?,-26%,104%
COc1cc(/C=C/C(=O)c2ccc3c(c2)OCCO3)cc(Br)c1OCC(=O)N(C)C,?,7.1µM*,-3%,?
COc1cc(/C=C/c2ccc3cccc(OC)c3n2)c(O)c([N+](=O)[O-])c1,?,?,-11%,-3%
C=CCc1cccc2cc(C(=O)Nc3ccc(S(=O)(=O)Nc4nnc(CC)s4)cc3)c(=O)oc12,3%,-1%,-15%,0%
CC(C)N=C(NC#N)SCc1ccc(Br)cc1,?,6%,7%,13µM*
c1ccc(CN2CCN(Cc3ccc4ccccc4c3)CC2)cc1,?,1%,?,0.93µM*
COC(=O)c1ccccc1NC(=O)NCc1ccccc1,?,3%,-3%,-12%
COc1ccc(-n2nnnc2SCC(=O)NCCc2ccc(OC)c(OC)c2)cc1,-13%,-18%,18%,5.2µM*
COc1cccc(Cn2c(C3CC3)nc3ccc(NC(=O)c4ccco4)cc3c2=O)c1,3.7µM*,?,.,.
C=C1c2cccc(O)c2C(O)=C2C(=O)[C@@]3(O)C(O)=C(C(N)=O)C(=O)[C@@H](N(C)C)[C@@H]3[C@@H](O)[C@H]12,3.2µM*,.,.,1.3µM*
COc1ccc(CNC(=O)C(=O)NCCC2CCCCN2S(=O)(=O)c2ccc(C)cc2)cc1 (stereo unspecified),?,?,-8%,?
CC(=O)c1c(C)[nH]c(C(=O)N(C)C(c2ccccc2)c2ccccc2)c1C,?,?,-4%,?
COC(=O)C(C(C)=O)C1=C/C(=N\S(=O)(=O)c2ccc(C)cc2)c2ccccc2C1=O (stereo unspecified),.,?,-5%,?
O=c1c(-c2ccc(Br)cc2)coc2c(CN3CCOCC3)c(O)ccc12,2.6µM*,?,-4%,?

# Bioassay records deposited in PubChem BioAssay by National Center for Advancing Translational Sciences (NCATS).
